Experimental data as given in PubChem BioAssay AID504937 (National Center for Advancing Translational Sciences (NCATS), 2011).
Screen size: about 340,000 compounds; about 20 (0.006%) were called active. This is one part of a sample in which actives are shown more often than they occur. The call rests on the fitted dose curve; in most records, active means well fitted inhibition curve with a large enough effect; inconclusive means small, poorly fitted or top-dose-only effect; inactive means no such curve, though single readings can be large or run the other way.

The molecules below were run against Sphingomyelin phosphodiesterase (Homo sapiens) (UniProt P17405) (assay: Inhibitors of Secretory Acid Sphingomyelinase (S-ASM): qHTS). Settings: placental ASM, HMU-PC fluorogenic substrate, 60 min; series mostly up to 57.5 µM; activity change, negative = inhibition: at the top concentration.
Excerpt: Atherosclerosis is the underlying process for cardiovascular disease and thus is a major contributor to disease burden in the population. […] Thus, selective small molecule inhibitors of S-ASM should block LDL modification and reduce aortic LDL retention and may serve as new agents for the treatment of atherosclerosis. In a collaboration between National Heart, Lung, and Blood Institute and the NCGC a high-throughput amenable screen was developed to identify potent and selective small molecule inhibitors of S-ASM. This enzymatic, fluorescent screen uses an ASM enzyme preparation derived from human placenta and was tested against the NIH Molecular Libraries Small Molecule Repository (MLSMR). NIH Chemical Genomics Center [NCGC] NIH Molecular Libraries Probe Centers Network [MLPCN] MLPCN Grant: MH093173-01 Assay Submitter (PI): Alan Remaley, National Heart, Lung, and Blood Institute and Wei Zhen, NIH Chemical Genomics Center
Two microliters of ASM enzyme (1:150 dilution from stock) are dispensed in 1536-well plate. 23 nL of compound and control are pinned into assay plate using the Kalypsys pintool. The plates are then incubated for 10 minutes at ambient room temperature. Then, 2 uL of the flurogenic substrate, HMU-PC0, (9 uM final) are added to the plate. An incubation for 60 minutes takes place at 37 masculineC. After that, 4 uL of stop solution is added to raise the pH to 10 to end the kinetic reaction. Plate is read on ViewLux, with detection set at Ex = 386 (10) nm and Em = 447 (10) nm.

Chain of Sphingomyelin phosphodiesterase (Homo sapiens) (P17405 47-631 limits assumed): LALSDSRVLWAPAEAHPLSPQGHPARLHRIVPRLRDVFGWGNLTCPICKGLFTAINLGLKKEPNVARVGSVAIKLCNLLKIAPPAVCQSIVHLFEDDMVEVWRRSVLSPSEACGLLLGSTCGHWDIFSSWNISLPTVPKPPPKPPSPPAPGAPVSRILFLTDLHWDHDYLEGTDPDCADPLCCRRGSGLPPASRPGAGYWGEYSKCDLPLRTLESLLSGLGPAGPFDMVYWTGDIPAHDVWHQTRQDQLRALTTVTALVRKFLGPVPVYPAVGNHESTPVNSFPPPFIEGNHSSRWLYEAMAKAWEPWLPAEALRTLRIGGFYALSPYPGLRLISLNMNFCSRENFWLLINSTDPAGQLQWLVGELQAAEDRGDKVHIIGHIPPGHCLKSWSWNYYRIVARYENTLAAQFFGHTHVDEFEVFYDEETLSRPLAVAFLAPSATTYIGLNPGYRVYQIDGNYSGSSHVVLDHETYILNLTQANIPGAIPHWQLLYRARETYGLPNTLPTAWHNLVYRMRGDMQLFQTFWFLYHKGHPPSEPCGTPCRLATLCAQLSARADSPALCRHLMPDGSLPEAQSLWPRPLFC

Row | Structure (SMILES) | activity change, negative = inhibition
1 | CN(C)CCCNC(=O)c1cc(C(=O)Cc2ccc(Cl)cc2)c[nH]1 | -1.05% (inactive)
2 | COc1cccc(CNC(=O)CCN2C(=S)NC(C)(C)CC2C)c1 (centres undefined) | -1.55% (inactive)
3 | O=C(CCNC(=O)c1ccc([N+](=O)[O-])cc1)Nc1ccccc1N1CCOCC1 | 5.76% (inactive)
4 | COc1ccccc1C1CC(=O)n2c(nc(-c3ccccc3)c2-c2ccccc2)S1 (centres undefined) | -2.94% (inactive)
5 | COc1cccc(N2CCN(C(=O)Nc3ccc4c(c3)NC(=O)CO4)CC2)c1 | -2.58% (inactive)
6 | COc1ccc(C(=O)NC(=S)N2CCNC(=O)C2CC(=O)OC(C)C)cc1 (centres undefined) | 2.82% (inactive)
7 | CC(=O)NNC(=O)c1csc(Cc2c(Cl)sc3ccc(Cl)cc23)n1 | -1.54% (inactive)
8 | O=C(NC1CCCC1)C(c1ccccn1)N(C(=O)c1csnn1)C1CCCC1 (centres undefined) | 1.68% (inactive)
9 | Cc1cc(C)n(-c2nnc(C)n2NC(=O)c2cccc(Cl)c2)n1 | 2.43% (inactive)
10 | Cc1oc(C)c(C(=O)NCCCC(=O)O)c1C(=O)NCCCC(=O)O | 3.69% (inactive)
11 | O=C(/C=C/c1cccc([N+](=O)[O-])c1)OCC(=O)N1CCOCC1 | 8.57% (inactive)
12 | COC(=O)c1c(C(=O)OC)c2n(c1C)CCS2 | 2.14% (inactive)
13 | O=C1CC[C@@H]2CC3(C[C@@H]4CCN1[C@H]24)Nc1cc([N+](=O)[O-])ccc1NC3=NC1CCCCC1 (some centres undefined) | -13.9% (inactive)
14 | COC(=O)c1sccc1-n1cccc1C(=O)C(=O)N1CCCCC1 | -6.14% (inactive)
15 | Cc1ccc(S(=O)(=O)N2CCC(C(=O)OCC(=O)N3CC(=O)Nc4ccccc43)CC2)cc1 | 2.96% (inactive)
16 | O=C(OCc1cc(Cl)ccc1OC(F)F)c1cccnc1 | 2.08% (inactive)
17 | O=C(CNc1cccc(S(=O)(=O)N2CCCCC2)c1)Nc1ccccc1F | 21.8% (inactive)
18 | O=C(NCc1ccncc1)C1CCCN(S(=O)(=O)c2ccc(Br)cc2)C1 (centres undefined) | 4.64% (inactive)
19 | CC(C)(C)NC(=O)NC(=O)COC(=O)CCC1CCCCC1 | -1.67% (inactive)
20 | O=C(NCCCN1CCCC1=O)c1cccc(S(=O)(=O)NCc2ccccc2)c1 | -0.664% (inactive)
21 | CCN(CC)S(=O)(=O)c1ccc(N2CC(C(=O)NCc3cccnc3)CC2=O)cc1 (centres undefined) | 2.74% (inactive)
22 | Cc1ccc2c(c1)nnc1nnc(SCC(=O)O)n12 | 2.22% (inactive)
23 | O=C(CCN1C(=O)[C@@H]2Cc3ccccc3CN2C1=O)NCc1ccccc1 | 2.58% (inactive)
24 | CCOc1ccc(C(=O)N(Cc2ccc(N(C)C)cc2)C2CCS(=O)(=O)C2)cc1 (centres undefined) | -3.39% (inactive)
25 | COc1ccccc1N1CCC(N2CCN(CC(C)(C)C)C(CCO)C2)CC1 (centres undefined) | 3.32% (inactive)

Row | Structure (SMILES) | activity change, negative = inhibition
26 | O=C(COC(=O)c1ccc(F)c(S(=O)(=O)N2CCOCC2)c1)NCc1ccc2c(c1)OCO2 | 1.81% (inactive)
27 | COc1ccc(NC(=S)N2N=CCC2c2ccccc2)cc1 (centres undefined) | -2.8% (inactive)
28 | CCOc1ccc(CCNC(=O)COC(=O)CCS(=O)(=O)c2ccc(C)cc2)cc1OCC | 0.919% (inactive)
29 | O=C(NCc1cccs1)C(=O)NCC1OCCCN1S(=O)(=O)c1ccc(F)cc1 (centres undefined) | 3.48% (inactive)
30 | Cc1cccc(OC(C)C(=O)N2CCc3ccccc3C2)c1 (centres undefined) | 4.94% (inactive)
31 | CC(=O)OCC1(O)CC23CCC4c5ccoc5CCC4(C)C2CCC1C3 (centres undefined) | -4.39% (inactive)
32 | CC1(C)CC(=O)C=C(NCCN2CCNCC2)C1 | 3.44% (inactive)
33 | CC(C(=O)NC1CCCC1)N(c1ccc(Oc2ccccc2)cc1)S(C)(=O)=O (centres undefined) | 4.2% (inactive)
34 | COC(=O)c1c(C)oc(C)c1S(=O)(=O)NCc1ccc(Cl)cc1 | 0.138% (inactive)
35 | O=[N+]([O-])c1ccc(S(=O)(=O)Nc2cccc(-c3ccc(N4CCCC4)nn3)c2)cc1 | -3.91% (inactive)
36 | CS(=O)(=O)N1CCc2cc(C(=O)Nc3ccccc3Br)ccc21 | -1.09% (inactive)
37 | CC(=O)Nc1nc2c(s1)C(=O)NCC(C)(C)C2 | -2.53% (inactive)
38 | CCOC(=O)C(CC)Sc1ncnc2c1nnn2-c1ccc(F)cc1 (centres undefined) | 1.72% (inactive)
39 | COc1ccc(N2C(=O)CCC(C(=O)N(C)C3CCCCC3)C2c2ccc(OC)c(OC)c2)cc1 (centres undefined) | 2.46% (inactive)
40 | COc1ccc(Cc2nnc(SCC(=O)N(c3ccccc3)C(C)C)n(N)c2=O)cc1 | -1.08% (inactive)
41 | COc1cccc(NC(=O)N2CCC(NC(=O)C(Cc3cccc(C)c3)NC(C)=O)CC2)c1 (centres undefined) | 3.08% (inactive)
42 | CCOc1ccc(NC(=O)CN(C)CC(=O)Nc2cccc(Cl)c2C)cc1OCC | -1.93% (inactive)
43 | COC(=O)C1=C(C(=O)OC)C2(OC1c1ccc(Br)cc1)C(=O)c1ccccc1C2=O (centres undefined) | -0.0969% (inactive)
44 | Cc1cc(NC(=O)CSc2nc(=O)cc(N)n2-c2ccc(F)cc2)no1 | 3.93% (inactive)
45 | CC(C)[C@H](NC(=O)Nc1ccc(S(N)(=O)=O)cc1)C(=O)O | 2.71% (inactive)
46 | Cc1c(Cl)cccc1NC(=O)Nc1ccc(C(=O)N2CCCC2)cc1 | -1.21% (inactive)
47 | O=C(COc1ccc(F)cc1Br)NCC1COc2ccccc2O1 (centres undefined) | 2.18% (inactive)
48 | O=C(CCN1C(=O)COc2ccccc21)NCCCN1CCN(c2ccc(F)cc2)CC1 | 2.7% (inactive)
49 | Cc1cccc(NC(=O)N(Cc2cc3cc(C)cc(C)c3[nH]c2=O)CC2COCCO2)c1 (centres undefined) | -13.7% (inactive)
50 | O=C(NCC1CCCO1)C1CCN(C2CCN(C(=O)C3CCCCC3)CC2)CC1 (centres undefined) | 1.41% (inactive)

Row | Structure (SMILES) | activity change, negative = inhibition
51 | COC(=O)c1ccccc1NC(=O)CSc1nc2c(c(=O)[nH]1)CCC2 | -0.0256% (inactive)
52 | COc1cccc(C(=O)CC(=O)C(=O)Nc2ccc([N+](=O)[O-])cc2C)c1 | -7.33% (inactive)
53 | CC1(C)CC(=O)C=C(c2cccc3c2Oc2ccccc2S3)C1 | -13.8% (inactive)
54 | COCCn1c(SCC(=O)Nc2nc(C)cs2)nnc1C(C)C | 3.44% (inactive)
55 | CCC1=NN(C(=O)Cc2ccc([N+](=O)[O-])cc2)C(O)(c2ccc(Br)cc2)C1 (centres undefined) | -4.46% (inactive)
56 | Cc1cc(C)nc(SC2CCCCC2NS(=O)(=O)c2ccc(Cl)cc2)n1 (centres undefined) | -1.81% (inactive)
57 | Cn1nc(C(F)(F)F)c2cc(NC(=O)OCC(C)(C)C)sc21 | -4.28% (inactive)
58 | CC(C)(C)C(=O)Nc1c(Br)c(C2CC2)nn1-c1ccccc1 | -0.807% (inactive)
59 | Cc1[nH]c2ccccc2c1SCC(=O)Nc1nccs1 | -2.52% (inactive)
60 | Cc1cccc(NC(=S)NCCc2ccc(F)cc2)c1C | 0.269% (inactive)
61 | COCCN1C(=O)C(=O)/C(=C(/O)c2ccc(S(=O)(=O)N3CCCCC3)cc2)C1c1ccc(OC)c(OC)c1 (centres undefined) | -3.13% (inactive)
62 | O=C(CSc1nnnn1-c1ccc(O)cc1)c1ccc(F)cc1 | 0.0285% (inactive)
63 | CN(C(=O)c1cccc(NC(=O)Cc2ccc(NC(=O)C3CCN(C(=O)C4CCCCC4)CC3)cc2)c1)C1CCC1 | -0.203% (inactive)
64 | O=C(Nc1ccc([N+](=O)[O-])cc1)C1CC12CCC2 (centres undefined) | 0.622% (inactive)
65 | O=C(Cn1cc(/C=N/NC(=O)c2cccc(C(F)(F)F)c2)c2ccccc21)Nc1ccc(F)cc1 | 2.03% (inactive)
66 | Cc1c(NC(=O)CN(C)CC(=O)Nc2ccc(F)c(F)c2F)c(=O)n(-c2ccccc2)n1C | 0.31% (inactive)
67 | CC(=O)N1CCc2ccc(N)cc21 | 3.14% (inactive)
68 | COc1cc2c(cc1OC)C(Cc1cc(OC)c(OC)cc1[N+](=O)[O-])=NCC2 | -9.32% (inactive)
69 | CCc1ccc(NC(=O)C(=O)N/N=C(\C)CC(=O)NCCOC)cc1 | 2.25% (inactive)
70 | N#C/C(C(=O)N1CCOCC1)=C1/SC(Cc2ccc(F)cc2)C(=O)N1c1ccccc1 (centres undefined) | 0.557% (inactive)
71 | COc1ccccc1C(=O)C(O)c1ccccc1OC (centres undefined) | 2.43% (inactive)
72 | Brc1c(CSc2nncc3ccccc23)nc2ccccn12 | 1.36% (inactive)
73 | Cn1cc(C2OC(=O)c3ccccc32)c2ccccc21 (centres undefined) | 3.97% (inactive)
74 | CCc1noc(C)c1C(=O)N1CCCC(N2CCN(c3ccc(F)cc3)CC2)C1 (centres undefined) | 0.409% (inactive)
75 | COCCNC(=O)CSc1nc2sccc2c(=O)n1-c1ccccc1 | 7.71% (inactive)

Row | Structure (SMILES) | activity change, negative = inhibition
76 | CSc1nc(C)nc(C2CC2)c1C#N | 3.92% (inactive)
77 | Cc1ccc2[nH]c(C)c(CCNC(=O)NC3CCCCC3)c2c1 | 11.4% (inactive)
78 | CC1CN(S(=O)(=O)c2ccccc2)C(C)CN1S(=O)(=O)c1ccccc1 (centres undefined) | 0.844% (inactive)
79 | FC(F)(F)c1ccc2c3n(nc2c1)CCN=C3c1ccc(Cl)cc1 | -3.7% (inactive)
80 | COc1ccccc1NC(=O)CCC(=O)N1CC(C)Oc2ccc(C)cc21 (centres undefined) | 4.08% (inactive)
81 | COC(=O)c1ccc(Nc2ncnc3sccc23)cc1 | 1.35% (inactive)
82 | CCC(=O)Nc1ccc(C(=O)CSc2nnc(CNc3ccc(Cl)cc3)o2)cc1OC | -3.49% (inactive)
83 | COc1ccc(CN(CC(=O)NC2CCCC2)C(=O)CCC(=O)Nc2cc(C)on2)cc1 | 7.46% (inactive)
84 | CCCCCCNCCn1cnc2c(N)ncnc21 | 3.85% (inactive)
85 | COc1ccccc1CCNC(=O)CSc1nnc2ccc(-c3cccnc3)nn12 | -1.74% (inactive)
86 | COC(=O)c1cccc(C(=O)N2CCC(CCC(=O)NCc3ccc(F)cc3)CC2)c1 | 3.52% (inactive)
87 | CCN(C[C@H]1N[C@@](Cc2ccccc2)(C(=O)OC)[C@H]2C(=O)N(Cc3ccccc3)C(=O)[C@@H]12)C(=O)c1ccc(C)cc1 | -2% (inactive)
88 | Cc1cc(C)cc(NC(=O)N(C)Cc2ccccc2)c1 | -5.09% (inactive)
89 | COc1cc(OC)cc(C(=O)NCCSCc2ccc(Cl)cc2)c1 | 0.434% (inactive)
90 | CS(=O)(=O)N1CCN(CC(=O)NC2CCCC2)CC1 | -0.357% (inactive)
91 | Cc1cc(C)c(S(=O)(=O)c2cc(F)ccc2C)c(=O)[nH]1 | -1.89% (inactive)
92 | COc1ccc(Nc2ncc(C(=O)N3CCN(c4ccccc4OC)CC3)c3ccccc23)cc1 | -5.7% (inactive)
93 | NC(CSC12CC3CC(CC(C3)C1)C2)C(=O)O (centres undefined) | 2.86% (inactive)
94 | CC(=O)OCC(=O)C1(O)CCC2C3CC(C)C4=CC(=O)CCC4(C)C3C(O)CC21C (centres undefined) | 3.04% (inactive)
95 | COC(=O)C1=CN(c2ccc(F)c(F)c2)C=C(C(=O)OC)C1c1ccc([N+](=O)[O-])cc1 | -6.6% (inactive)
96 | O=C(Nc1cccc(S(=O)(=O)NC2=NCCC2)c1)C1CCCCC1 | 4.29% (inactive)
97 | N#C[C@]1(S(=O)(=O)c2ccccc2)C[C@@H]2ON=C(c3cccc(Br)c3)[C@@H]2C1 | 0.801% (inactive)
98 | Cc1ccc(S(=O)(=O)c2c[nH]c3ccc(C)cc3c2=O)cc1 | 4.26% (inactive)
99 | Cc1cccc(NC(=S)N(CCN(C)C)C(C)c2ccco2)c1 (centres undefined) | 3.18% (inactive)
